Bioassay records: PubChem, National Center for Advancing Translational Sciences (NCATS)
HCV inh: blocks hepatitis C virus. 340,000 tested, 3.4% active. Huh7.5.1 HCVcc-Cre infection, luciferase reporter, 44 h. AID 651820. Potency, µM (titrated, usually from 41.8 µM), actives largely listed as inhibitors
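Seed cells (1,000/well) for 4 h; treat with compound and infect with HCVcc-Cre, moi about 0.5. Incubate 44 h, then detect luciferase activity.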
Pf growth 48h: P. falciparum growth inhibition at 48 hours (one generation) | P. falciparum luciferase growth in erythrocytes, 48 h | Potency, µM (highest dose often 28.7 µM), actives largely listed as inhibitors | 310,000 tested, 5.9% active
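Parasite viability was followed by luminescence of a genomically integrated firefly luciferase. Cultures held 0.1% parasitemia at 2% hematocrit (final), incubated under 5% CO2 at 37 C.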
Pf growth 96h: inhibits malaria parasite growth, 96 h; P. falciparum luciferase reporter growth, 96 h; Potency, µM (doses to about 28.7 µM), hits mostly inhibitors; 320,000 tested, 6.9% active; AID 504834
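Infected RBCs, 2% Hct / 0.05% parasitemia final; luciferase-reporter P. falciparum; cpd 96 h, 37 C, 5% CO2; luciferase detection reagent; luminescence.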
AMA1-RON2 inh: inhibitors of Plasmodium falciparum AMA1-RON2 interaction; AID 720542; Potency, µM (series often up to 58.2 µM), most hits filed as inhibitors; 360,000 tested, 0.2% active; AlphaScreen AMA1-biotinylated RON2 peptide binding; also: nearly all actives have a fitted effect of over 45% in size
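AMA1 (3D7) with his tag at 25 nM final met compounds first, then biotinylated RON2 peptide at 25 nM; detection used donor plus acceptor beads, 10 µg/mL apiece, read by AlphaScreen after 30 min at room temperature.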
Large screens that a line does not name were inactive. Sampled rows, rich in hits. Any-hit rate of the full collection: about 11%. Calls follow the shape of the dose curve; as a rule, active = well fitted curve in the direction sought with a large enough effect; inconclusive = small, poorly fitted or top-dose-only effect, or another doubt; inactive = no such curve, though single readings can be large; an effect the other way counts as inactive or inconclusive.

COc1ccc([N+](=O)[O-])cc1C(=O)Nc1ccc(Cc2ccncc2)cc1	none
CCCS(=O)(=O)NC(=O)C1(C)CCN(C(=O)c2cccc(OC(F)(F)F)c2)C1 (stereo not given)	none (no result: HCV inh, Pf growth 48h, Pf growth 96h)
O=C(Cn1c(CN2CCCCC2)nc2ccccc2c1=O)NCc1ccco1	none
COc1cc(OC)nc(Oc2cc(C=O)ccc2OC)n1	none
Cc1nn(-c2ccccc2)c2ncc(C(=O)c3cc(Cl)ccc3O)cc12	HCV inh inconclusive, Pf growth 48h 1.9µM, Pf growth 96h 2.6µM
CCOC(=O)c1c(NC(=O)CNCC(O)CO)sc(C)c1C (stereo not given)	HCV inh inconclusive, Pf growth 96h inconclusive
N#C/C(=C\c1c[nH]c2ccccc12)C(=O)NCC1CCCO1 (stereo not given)	none
CCC(=O)c1ccc(N2CCOCC2)c(F)c1	none (no result: Pf growth 48h, Pf growth 96h)
COc1ccc2oc(C(=O)OCC(=O)Nc3ccc(C(=O)N(C)C)cc3)c(C)c2c1	none
Cn1c(=O)n(C)c2cc(N3CCOCC3)c(NC(=O)c3cccc(Cl)c3)cc21	HCV inh inconclusive, Pf growth 96h 1.7µM
CCOc1ccccc1/C=N/OCC(=O)NCc1ccc(F)cc1	HCV inh 4µM
Cc1ccc(S(=O)(=O)N2[C@@H](c3cccc(Cl)c3)C(C(=O)O)=CC[C@H]2c2ccc3c(c2)OCO3)cc1	Pf growth 48h 9.3µM, Pf growth 96h inconclusive
O=C1/C(=C/c2ccccc2)CCc2ccc(Cl)nc21	HCV inh inconclusive (no result: Pf growth 48h, Pf growth 96h)
Cc1c(C(=O)N2CCN(S(=O)(=O)c3ccccc3F)CC2)oc2c(Cl)cccc12	HCV inh inconclusive, Pf growth 48h 10µM, Pf growth 96h 12µM
Cc1ccccc1CC(=O)Nc1sc(C(C)C)cc1C(=O)N1CCOCC1	Pf growth 48h inconclusive
O=C(CNC(=O)c1sc2ccccc2c1Cl)Nc1ccccc1F	none
CC1(C)CC[C@]2(C(=O)O[C@@H]3O[C@H](CO)[C@@H](O)[C@H](O)[C@H]3O)CC[C@]3(C)C(=CCC4[C@@]5(C)CC[C@H](O[C@@H]6O[C@H](C(=O)O)[C@@H](O[C@H]7OC[C@@H](O)[C@@H](O)[C@@H]7O)[C@H](O)[C@H]6O)C(C)(C)C5CC[C@]43C)[C@@H]2C1 (stereo not given in full)	none (no result: Pf growth 48h, Pf growth 96h)
O=C(NC(=S)Nc1ccc(S(=O)(=O)Nc2nccs2)cc1)c1ccccc1	Pf growth 96h 13µM
COc1ccc(CCNC(=O)c2c(O)c3ccccc3[nH]c2=O)cc1	none
COc1cc(-c2nn3c(-c4ccco4)nnc3s2)cc(OC)c1OC	Pf growth 96h inconclusive (no result: HCV inh, AMA1-RON2 inh)
Cc1n[nH]c(C)c1S(=O)(=O)N1CCCC(C(=O)N2CCN(c3ccc(Cl)cc3)CC2)C1 (stereo not given)	HCV inh inconclusive, Pf growth 48h 6.6µM
O=C1CNCc2[nH]c3ccccc3c2N1c1ccccc1	none (no result: Pf growth 96h)
COc1cccc(/C=N/Nc2nnc(C)n2N)c1OCc1ccccc1Cl	HCV inh 22.4µM, Pf growth 48h inconclusive
Cc1ccc(/C=C2\CC(C)CC3=C2NC(=S)NC3c2ccc(C)cc2)cc1 (stereo not given)	HCV inh inconclusive, Pf growth 48h inconclusive, Pf growth 96h inconclusive
CC1(C)Cc2c(cnn2-c2ccc(F)cc2)C(NC(=O)CN2CCCC2=O)C1 (stereo not given)	Pf growth 48h inconclusive
CC1CC(C)CN(S(=O)(=O)c2ccc3c(c2)CC(C)N3C(=O)C2CCC2)C1 (stereo not given)	HCV inh inconclusive, Pf growth 48h 10µM, Pf growth 96h inconclusive
CCc1noc2c1/C(=N\O)CC(c1ccccc1)C2 (stereo not given)	Pf growth 48h 8.28µM
COc1ccccc1N1CCN(C2=Nc3cccc4cccc2c34)CC1	HCV inh 13µM, AMA1-RON2 inh inconclusive
CS(=O)(=O)N1CCN(Cc2ccccc2C(F)(F)F)CC1	none
CCCC(C)NC1=NCCCCC1 (stereo not given)	none
Cc1c(C(=O)N2CCN(c3ccccn3)CC2)sc2ncnc(N3CCN(c4ccccc4)CC3)c12	HCV inh inconclusive (no result: Pf growth 48h, Pf growth 96h)
Cc1ccc(NCc2nnc(SCC(N)=O)n2CC2CCCO2)c(C)c1 (stereo not given)	Pf growth 96h 13µM
CC(C)=CCCC(C)CN1CCC(N2CCC(C(=O)N3CCOCC3)CC2)CC1 (stereo not given)	HCV inh 0.89µM, Pf growth 48h inconclusive
COC(=O)c1ccc(N2CCCCC2)c(NC(=O)c2ccco2)c1	HCV inh 1.4µM, Pf growth 48h inconclusive
CC(=O)c1c(C)[nH]c(C(=O)Nc2ccc(C)c(S(=O)(=O)N(C)C)c2)c1C	HCV inh inconclusive
CCCCn1nnnc1C(c1ccccc1)N1CCN(c2cc(C)ccc2C)CC1 (stereo not given)	none (no result: HCV inh, Pf growth 48h, Pf growth 96h)
CC1(C)C(=O)OC(c2ccccc2)C(C)(C)C1=O (stereo not given)	none
CCc1nnc(N/N=C/c2ccccc2Cl)n1N	Pf growth 96h inconclusive
S=c1[nH]nc(-c2ccco2)n1/N=C/C(Cl)=C/c1ccccc1	Pf growth 48h 5.2µM
COc1ccc(CCNC(=O)c2cc3c(=O)n4ccccc4nc3n(CC3CCCO3)c2=N)cc1OC (stereo not given)	HCV inh 8.91µM, Pf growth 48h inconclusive, Pf growth 96h inconclusive
COc1cc2c(cc1OC)C(COc1ccc([N+](=O)[O-])cc1)NCC2 (stereo not given)	HCV inh inconclusive
Cc1cc(NC(=O)CCC(=O)N(Cc2ccco2)C2(C(=O)NC3CCCC3)CCC(C)CC2)no1 (stereo not given)	HCV inh 14µM, Pf growth 48h 15µM, Pf growth 96h inconclusive
CCCCNCC(=O)Nc1sc(C)c(C)c1C(=O)OCC	HCV inh 11.2µM
CCOC(=O)C1=C(C)N(c2ccc(OC)cc2)C(=O)/C1=C\c1cccs1	HCV inh 12.6µM
Cc1ccc(NC2CCCN(C(=O)CSc3ccncc3)C2)cc1C (stereo not given)	Pf growth 96h 13.1µM
CN(C)NC(=S)NC1CCS(=O)(=O)C1 (stereo not given)	none
CCOc1ccc(C(c2c(NC(=O)c3ccco3)sc(C)c2C)N2CCOCC2)cc1 (stereo not given)	HCV inh inconclusive, Pf growth 48h 5.2µM, Pf growth 96h 13µM
Cc1cc(NC(=O)CCc2ccc(S(=O)(=O)N3CCOCC3)cc2)n(-c2ccccc2)n1	Pf growth 48h 13.1µM, Pf growth 96h inconclusive
CCOC(=O)C1=C(c2ccccc2)NC(SCC(=O)Nc2ccc(C)cc2)=C(C#N)C1c1ccco1 (stereo not given)	HCV inh inconclusive, Pf growth 48h inconclusive (no result: Pf growth 96h)
